Measured values as given in PubChem BioAssay (NCATS).
Records with an inconclusive call do not appear. Where a call stands in place of a potency, no number is given. Activity calls are given as the source filed them. Unless noted, calls come from the whole dose curve; as a rule, active = well fitted curve in the direction sought with a large enough effect; inconclusive = small, poorly fitted or top-dose-only effect, or another doubt; inactive = no such curve, though single readings can be large; an effect the other way counts as inactive or inconclusive.

Molecular target: ATP-dependent 6-phosphofructokinase (Trypanosoma brucei brucei) (UniProt O15648)
Assay: qHTS Assay to Find Inhibitors of T. brucei phosphofructokinase: hit validation (AID 492961)
Settings: T. brucei PFK, ADP-Glo luminescence; series mostly up to 51.4 µM
Outline: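 Luminescence from ADP-Glo reports ADP generated as T. brucei PFK (1.25 nM) phosphorylates 0.5 mM fructose-6-phosphate using 0.1 mM ATP. Reactions ran 45 min at room temperature, pH 8.0.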

Sequence of ATP-dependent 6-phosphofructokinase (Trypanosoma brucei brucei) (O15648 whole entry, looked up): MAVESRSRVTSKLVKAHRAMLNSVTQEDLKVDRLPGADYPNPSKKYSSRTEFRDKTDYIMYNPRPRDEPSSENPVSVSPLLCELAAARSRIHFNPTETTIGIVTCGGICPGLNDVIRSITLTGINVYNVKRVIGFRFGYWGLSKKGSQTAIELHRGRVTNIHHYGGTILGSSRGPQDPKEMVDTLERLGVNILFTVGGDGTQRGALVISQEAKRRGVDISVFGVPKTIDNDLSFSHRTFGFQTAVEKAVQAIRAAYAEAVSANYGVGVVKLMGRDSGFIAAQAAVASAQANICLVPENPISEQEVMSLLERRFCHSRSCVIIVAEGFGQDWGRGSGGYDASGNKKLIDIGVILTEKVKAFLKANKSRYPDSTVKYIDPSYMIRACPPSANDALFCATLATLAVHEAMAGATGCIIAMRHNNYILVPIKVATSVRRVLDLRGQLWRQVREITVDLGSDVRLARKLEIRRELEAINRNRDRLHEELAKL

Row | SMILES | outcome
1 | Cc1ccc(C(C)C)c(O)c1 | inactive
2 | O=C(OOC(=O)c1ccccc1)c1ccccc1 | inactive
3 | COC(=O)c1ccc(O)cc1 | inactive
4 | Cc1c(C(=O)NCCO)[n+](=O)c2ccccc2n1[O-] | inactive
5 | CC(C)=CCC/C(C)=C/CO | inactive
6 | CN(C(=O)c1c(O)c2ccccc2n(C)c1=O)c1ccccc1 | inactive
7 | C[C@@H](N)C(=O)O | inactive
8 | C[N+](C)(C)CC[N+]1(C)Cc2c(Cl)c(Cl)c(Cl)c(Cl)c2C1 | inactive
9 | CCCCCCCCCCCCCCCCCCO | inactive
10 | OC[C@@H](O)[C@@H](O)[C@H](O)[C@H](O)CO | inactive
11 | O=C1c2ccccc2S(=O)(=O)N1CCCCN1CCN(c2ncccn2)CC1 | inactive
12 | N[C@@H](Cc1ccc(O)cc1)C(=O)O | inactive

Molecular target: Ubiquitin carboxyl-terminal hydrolase 1 (Homo sapiens) (UniProt O94782)
Assay: Inhibitors of USP1/UAF1: Pilot qHTS (AID 504865);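 note: rhodamine fluorescence freed from ubiquitin-rhodamine substrate followed over time; top concentration of the series differs between compounds; nearly all actives have a fitted effect of over 35% in size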
Settings: purified USP1/UAF1, Ub-rhodamine cleavage fluorescence; series mostly up to 114 µM
Outline: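 Kinetic fluorescence assay: 1nM USP1/UAF1, 15 min compound preincubation, then 150nM Ub-Rho; 480/540 nm.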

Sequence of Ubiquitin carboxyl-terminal hydrolase 1 (Homo sapiens) (O94782 whole entry, looked up): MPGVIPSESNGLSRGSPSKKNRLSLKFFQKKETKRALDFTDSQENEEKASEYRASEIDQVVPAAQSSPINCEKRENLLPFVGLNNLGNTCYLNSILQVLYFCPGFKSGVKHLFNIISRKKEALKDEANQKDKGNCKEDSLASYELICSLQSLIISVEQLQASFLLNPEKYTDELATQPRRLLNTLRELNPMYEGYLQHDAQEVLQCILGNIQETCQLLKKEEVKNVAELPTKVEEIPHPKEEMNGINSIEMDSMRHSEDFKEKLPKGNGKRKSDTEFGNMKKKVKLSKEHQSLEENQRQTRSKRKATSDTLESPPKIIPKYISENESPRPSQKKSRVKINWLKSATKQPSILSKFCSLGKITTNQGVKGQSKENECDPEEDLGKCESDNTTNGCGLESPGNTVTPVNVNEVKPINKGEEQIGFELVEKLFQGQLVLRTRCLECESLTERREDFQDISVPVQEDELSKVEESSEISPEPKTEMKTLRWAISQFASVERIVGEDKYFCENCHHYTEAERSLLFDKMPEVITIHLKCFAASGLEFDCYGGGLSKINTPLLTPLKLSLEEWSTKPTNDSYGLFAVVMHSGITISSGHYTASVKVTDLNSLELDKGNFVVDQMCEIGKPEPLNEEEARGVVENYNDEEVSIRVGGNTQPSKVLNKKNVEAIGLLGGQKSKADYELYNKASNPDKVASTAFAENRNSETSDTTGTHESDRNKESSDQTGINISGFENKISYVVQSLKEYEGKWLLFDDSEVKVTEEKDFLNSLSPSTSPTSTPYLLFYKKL

Row | SMILES | Potency
13 | Cc1c(N(C)C)c(=O)n(-c2ccccc2)n1C | inactive
14 | Cc1ccc(C(C)C)c(O)c1 | inactive
15 | C[C@@H]1O[C@@H](OC[C@H]2O[C@@H](Oc3c(-c4ccc(O)c(O)c4)oc4cc(O)cc(O)c4c3=O)[C@H](O)[C@@H](O)[C@@H]2O)[C@H](O)[C@H](O)[C@H]1O | inactive
16 | O=C(OOC(=O)c1ccccc1)c1ccccc1 | inactive
17 | O=C(Cn1ccnc1[N+](=O)[O-])NCCO | inactive
18 | C[N+]1(C)CCCC(OC(=O)C(O)(c2ccccc2)c2ccccc2)C1 (centres undefined) | inactive
19 | CC1CCc2cc(F)cc3c(=O)c(C(=O)O)cn1c23 (centres undefined) | inactive
20 | Cc1cccc(Nc2ccccc2C(=O)O)c1C | inactive
21 | Cc1cc(NC(=O)C2=C(O)c3ccccc3S(=O)(=O)N2C)no1 | inactive
22 | COC(=O)c1ccc(O)cc1 | inactive
23 | Cc1ccsc1/C=C/C1=NCCCN1C | inactive
24 | O=C(O)CCCc1ccccc1 | inactive
25 | NS(=O)(=O)c1ccc(C(=O)O)cc1 | inactive
26 | O=C(O)CCCCC1CCSS1 (centres undefined) | inactive
27 | OC(CCN1CCCC1)(c1ccccc1)C1CCCCC1 (centres undefined) | inactive
28 | CN(C(=O)c1c(O)c2ccccc2n(C)c1=O)c1ccccc1 | inactive
29 | C/C=C/C(=O)N(CC)c1ccccc1C | inactive
30 | CC(=O)N[C@@H](CC(C)C)C(=O)O | inactive
31 | CC(=O)NS(=O)(=O)c1ccc(N)cc1 | inactive
32 | CC[N+](CC)(CC(=O)Nc1c(C)cccc1C)Cc1ccccc1 | inactive
33 | C[n+]1ccccc1/C=N/O | inactive
34 | NS(=O)(=O)c1cc(C2(O)NC(=O)c3ccccc32)ccc1Cl (centres undefined) | inactive
35 | C1CCN2C[C@@H]3C[C@@H](CN4CCCC[C@@H]34)[C@H]2C1 | inactive
36 | CCCCCCCCCCCCCCCCCCO | inactive
37 | Cn1c(=O)c2c(ncn2CCO)n(C)c1=O | inactive
38 | OC[C@@H](O)[C@@H](O)[C@H](O)[C@H](O)CO | inactive
39 | O=C1c2ccccc2S(=O)(=O)N1CCCCN1CCN(c2ncccn2)CC1 | inactive
40 | Cn1c([N+](=O)[O-])cnc1COC(N)=O | inactive
41 | N[C@@H](Cc1ccc(O)cc1)C(=O)O | inactive

Molecular target: DNA dC->dU-editing enzyme APOBEC-3G (Homo sapiens) (UniProt Q9HC16)
Assay: qHTS for inhibitors of Vif-A3G interactions: Validation (AID 588379)
Settings: Vif-A3G protein interaction assay; series mostly up to 46.1 µM
Outline: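 HeLa cells stably expressing Vif and A3G-eYFP, 700 cells/well, incubated overnight at 37 deg C, then exposed to compound overnight at 37 deg C. Inhibition of Vif-mediated degradation read as increased yellow fluorescence (Ex 488/Em 500-530) by laser-scanning cytometry.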

Sequence of DNA dC->dU-editing enzyme APOBEC-3G (Homo sapiens) (Q9HC16 whole entry, looked up): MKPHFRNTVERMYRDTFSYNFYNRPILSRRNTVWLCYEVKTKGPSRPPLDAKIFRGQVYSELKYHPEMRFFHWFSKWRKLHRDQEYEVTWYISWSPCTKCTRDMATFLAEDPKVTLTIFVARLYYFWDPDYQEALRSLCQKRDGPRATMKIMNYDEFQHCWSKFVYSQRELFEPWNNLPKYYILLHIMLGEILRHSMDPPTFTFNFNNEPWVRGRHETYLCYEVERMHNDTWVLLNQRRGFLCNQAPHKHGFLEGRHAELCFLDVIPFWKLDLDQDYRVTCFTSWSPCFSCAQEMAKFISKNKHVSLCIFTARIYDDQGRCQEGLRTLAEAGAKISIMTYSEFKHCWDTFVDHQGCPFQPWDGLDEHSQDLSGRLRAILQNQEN

Row | SMILES | outcome
42 | O=C(O)CCCCC1CCSS1 (centres undefined) | inactive
43 | CN(C(=O)c1c(O)c2ccccc2n(C)c1=O)c1ccccc1 | inactive
44 | C[C@@H](N)C(=O)O | inactive
45 | C[N+](C)(C)CC[N+]1(C)Cc2c(Cl)c(Cl)c(Cl)c(Cl)c2C1 | inactive
46 | C1CCN2C[C@@H]3C[C@@H](CN4CCCC[C@@H]34)[C@H]2C1 | inactive
47 | O=C1c2ccccc2S(=O)(=O)N1CCCCN1CCN(c2ncccn2)CC1 | inactive
48 | CN[C@@H]1[C@H](O)[C@H](NC)[C@H]2O[C@@]3(O)C(=O)C[C@@H](C)O[C@H]3O[C@@H]2[C@H]1O | inactive

Molecular target: Estrogen receptor (Homo sapiens) (UniProt P03372)
Assay: qHTS assay for small molecule antagonists of estrogen receptor alpha signaling (AID 588513; active = well fitted curve in the direction sought with a large enough effect in the signal ratio, with a control signal flat, not every such curve was filed as active; the % refers to the signal ratio)
Settings: ER-alpha-UAS-bla HEK293, beta-lactamase ratio, antagonist mode; series mostly up to 76.9 µM
Outline: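 Cells were plated at 5000/well and incubated 4 h at 37 C. Compounds were added as 1:2 dilution series, duplicates. 17-beta-estradiol (0.5nM final) was added for 18 h before CCF4 detection.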

Sequence of Estrogen receptor (Homo sapiens) (P03372 whole entry, looked up): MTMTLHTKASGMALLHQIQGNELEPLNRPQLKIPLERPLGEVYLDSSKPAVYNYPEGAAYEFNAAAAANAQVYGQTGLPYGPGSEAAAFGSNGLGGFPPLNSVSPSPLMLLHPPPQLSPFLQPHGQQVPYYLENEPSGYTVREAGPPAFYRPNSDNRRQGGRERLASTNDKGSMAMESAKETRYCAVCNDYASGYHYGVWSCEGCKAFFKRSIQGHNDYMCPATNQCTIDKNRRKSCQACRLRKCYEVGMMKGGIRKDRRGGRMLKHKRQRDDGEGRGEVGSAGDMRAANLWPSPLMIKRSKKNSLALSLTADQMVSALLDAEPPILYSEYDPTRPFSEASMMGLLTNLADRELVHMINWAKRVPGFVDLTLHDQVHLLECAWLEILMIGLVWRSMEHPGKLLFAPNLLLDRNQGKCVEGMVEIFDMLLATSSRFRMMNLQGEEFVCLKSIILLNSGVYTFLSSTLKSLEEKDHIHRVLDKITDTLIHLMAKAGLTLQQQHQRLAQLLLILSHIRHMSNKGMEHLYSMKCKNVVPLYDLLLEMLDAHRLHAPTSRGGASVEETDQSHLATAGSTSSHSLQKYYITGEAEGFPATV

Row | SMILES | outcome
49 | Cc1c(N(C)C)c(=O)n(-c2ccccc2)n1C | inactive
50 | Cc1ccc(C(C)C)c(O)c1 | inactive
51 | O=C(OOC(=O)c1ccccc1)c1ccccc1 | inactive
52 | Nc1ccc(S(=O)(=O)c2ccc(N)cc2)cc1 | inactive
53 | CCCCOC(=O)c1ccc(N)cc1 | inactive
54 | O=C(O)CCCCC1CCSS1 (centres undefined) | inactive
55 | CC(=O)NS(=O)(=O)c1ccc(N)cc1 | inactive
56 | CC[N+](CC)(CC(=O)Nc1c(C)cccc1C)Cc1ccccc1 | inactive
57 | CCCCCCCCCCCCCCCCCCO | inactive

Molecular target: Estrogen receptor (Homo sapiens) (UniProt P03372)
Assay: qHTS assay for small molecule agonists of estrogen receptor alpha signaling (AID 588514; calls by dose curve; note: nearly all actives have a fitted effect of over 70% in size)
Settings: ER-alpha-UAS-bla HEK293, beta-lactamase ratio, 18 h, percent of full estradiol response, vehicle zero; series mostly up to 76.8 µM
Outline: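 Cells were plated at 5000/well, incubated 4 hrs at 37 C, dosed with compound titration series, incubated 18 hrs at 37 C, loaded with CCF4 dye for 2 hrs at RT, then fluorescence was read.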

Row | SMILES | outcome
58 | Cc1c(N(C)C)c(=O)n(-c2ccccc2)n1C | inactive
59 | O=C(OOC(=O)c1ccccc1)c1ccccc1 | inactive
60 | COC(=O)c1ccc(O)cc1 | inactive
61 | Nc1ccc(S(=O)(=O)c2ccc(N)cc2)cc1 | inactive
62 | O=C(O)CCCCC1CCSS1 (centres undefined) | inactive
63 | CC(=O)NS(=O)(=O)c1ccc(N)cc1 | inactive
64 | CC[N+](CC)(CC(=O)Nc1c(C)cccc1C)Cc1ccccc1 | inactive
65 | CCCCCCCCCCCCCCCCCCO | inactive
66 | OC[C@@H](O)[C@@H](O)[C@H](O)[C@H](O)CO | inactive

Molecular target: Bile acid receptor (Homo sapiens) (UniProt Q96RI1)
Assay: qHTS assay for small molecule antagonists of farnesoid X receptor signaling (AID 588526; calls by dose curve)
Settings: HEK293T FXR-UAS-bla, beta-lactamase ratio, antagonist mode; series mostly up to 76.7 µM
Outline: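 Antagonist mode: titrated compounds tested against chenodeoxycholic acid stimulation (normalized to 50 uM CDCA and DMSO) in GeneBLAzer HEK293T cells for 16 h. Beta-lactamase read by CCF4 fluorescence; IC50 from Hill fits.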

Sequence of Bile acid receptor (Homo sapiens) (Q96RI1 whole entry, looked up): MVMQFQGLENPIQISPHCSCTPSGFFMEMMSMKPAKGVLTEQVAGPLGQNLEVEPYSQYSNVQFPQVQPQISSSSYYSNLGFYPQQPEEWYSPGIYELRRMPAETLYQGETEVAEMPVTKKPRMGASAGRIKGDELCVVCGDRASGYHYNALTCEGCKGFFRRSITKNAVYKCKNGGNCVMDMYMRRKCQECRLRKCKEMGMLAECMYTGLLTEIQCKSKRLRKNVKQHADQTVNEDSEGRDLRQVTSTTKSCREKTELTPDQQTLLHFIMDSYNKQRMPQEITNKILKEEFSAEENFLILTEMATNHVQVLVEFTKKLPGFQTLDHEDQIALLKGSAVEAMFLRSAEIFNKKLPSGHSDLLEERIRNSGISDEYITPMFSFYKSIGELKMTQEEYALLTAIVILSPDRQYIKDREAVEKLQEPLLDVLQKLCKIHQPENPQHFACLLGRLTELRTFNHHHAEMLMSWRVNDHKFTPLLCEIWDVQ

Row | SMILES | outcome
67 | Cc1c(N(C)C)c(=O)n(-c2ccccc2)n1C | inactive
68 | Nc1ccc(S(=O)(=O)c2ccc(N)cc2)cc1 | inactive
69 | CC(C)=CCC/C(C)=C/CO | inactive
